# Screening data from PubChem BioAssay.
# Only a selection was taken, and hits are over-represented in it overall.
# Pyk2 oligo antag: blocks oligomerization of human Pyk2 in cells; z-score (the deposit names both 25 µM and 10 µM); 99,000 compounds, 0.83% hits; Q293 cells, Pyk2 FERM NanoBiT luminescence; hits give low values; Q14289; AID 1347419;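 active = Z-score of -3 or lower, scaled per plate to the spread of control and sample wells; inactive = z-score above -3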;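 also: negative z-score means lost luminescence so less FERM oligomerization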
# Mac1 fbg inh: inhibitors of human CD11b/CD18 binding to fibrinogen. P05107+P11215. K562 CD11b/CD18 adhesion to fibrinogen, ATPlite luminescence; Mn2+ added to activate the integrin. inhibition, % at 10 µM. 93,000 compounds, 0.54% hits. AID 1497;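 active = primary inhibition of 50% or more at 10 µM, then 40% or more on retest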
# hDAT+cocaine: human DAT dopamine uptake with cocaine, either direction; B-score at 10 µM; AID 449768; Q01959; LLC-PK1 hDAT cells, [14C]-dopamine uptake with cocaine IC80; actives deviate in either direction; 110,000 compounds, 1.3% hits;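 active = Z score or B-score, a plate-position-corrected score, falls beyond the plate's 99.7% confidence bounds, in either direction; inactive = both scores lie inside the 99.7% bounds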;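 also: scored against the spread of the other compound wells on the same plate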
# CD11b adhes enh: increases human CD11b/CD18 adhesion to fibrinogen | AID 1499 | K562 CD11b/CD18 adhesion to fibrinogen, ATPlite luminescence | activation, % at 10 µM | 93,000 compounds, 0.07% hits;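 active = 10 µM primary screen giving 50% or more activity, confirmed by 40% or more on retest at that dose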
# D1 allo mod: allosterically modulates the human D1 dopamine receptor. HEK293 D1, CRE-luciferase, dopamine EC30 potentiation; actives deviate in either direction. 58,000 compounds, 5.9% hits. P21728. B-score at 10 µM;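 active = luminescence count or its row- and column-corrected plate score outside the 99.7% band of the plate's sample wells, on either side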
# FAK inh: FAK (human) kinase inhibition. 97,000 compounds, 0.84% hits. biochemical FAK kinase activity assay. AID 727. inhibition, %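 (tested at 7 µM)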; in the data active = inhibition above about 19%;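 also: 0% = DMSO and 100% = reference compound high control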
# Target sequence (Q05397 whole entry, looked up): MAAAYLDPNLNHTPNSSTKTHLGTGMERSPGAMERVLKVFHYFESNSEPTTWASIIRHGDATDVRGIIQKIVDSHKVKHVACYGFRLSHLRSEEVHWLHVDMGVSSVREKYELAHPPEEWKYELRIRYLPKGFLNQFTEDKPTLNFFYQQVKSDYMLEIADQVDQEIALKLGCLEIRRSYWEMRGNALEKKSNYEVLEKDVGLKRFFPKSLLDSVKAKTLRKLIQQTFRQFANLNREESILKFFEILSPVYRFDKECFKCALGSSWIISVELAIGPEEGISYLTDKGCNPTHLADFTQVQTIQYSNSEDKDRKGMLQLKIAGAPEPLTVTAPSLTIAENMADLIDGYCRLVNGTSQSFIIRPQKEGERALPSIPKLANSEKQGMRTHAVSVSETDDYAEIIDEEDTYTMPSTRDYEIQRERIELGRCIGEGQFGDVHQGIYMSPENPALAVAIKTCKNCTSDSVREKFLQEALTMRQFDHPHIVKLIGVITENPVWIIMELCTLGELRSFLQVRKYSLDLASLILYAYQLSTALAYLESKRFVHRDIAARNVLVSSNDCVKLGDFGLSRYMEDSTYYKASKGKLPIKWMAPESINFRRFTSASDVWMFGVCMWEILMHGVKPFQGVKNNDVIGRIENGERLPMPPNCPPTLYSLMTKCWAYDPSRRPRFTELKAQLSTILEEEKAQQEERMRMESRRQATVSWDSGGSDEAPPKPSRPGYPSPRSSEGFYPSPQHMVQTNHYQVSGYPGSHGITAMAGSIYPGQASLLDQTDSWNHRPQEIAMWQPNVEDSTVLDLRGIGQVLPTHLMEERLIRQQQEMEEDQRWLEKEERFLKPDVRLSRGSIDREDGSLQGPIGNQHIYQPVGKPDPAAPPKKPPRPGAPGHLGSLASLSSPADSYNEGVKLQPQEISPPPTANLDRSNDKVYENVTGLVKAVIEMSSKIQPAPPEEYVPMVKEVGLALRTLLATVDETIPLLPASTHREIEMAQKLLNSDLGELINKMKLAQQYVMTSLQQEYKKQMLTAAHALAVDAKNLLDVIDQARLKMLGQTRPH
# Numbers without * were called inactive; / = no result shown.
SMILES,Pyk2 oligo antag,Mac1 fbg inh,hDAT+cocaine,CD11b adhes enh,D1 allo mod,FAK inh
CCC(=O)Nc1ccc2c(c1)ncn2-c1ccc(OC)cc1,0.56,/,2.9*,/,/,3
C/C(Cl)=C/CSc1nc2c(c(=O)[nH]c(=O)n2C)n1C(C)C,-0.8,-13,-0.025,-1,7.9*,12
COCc1nc(-c2cc(Br)ccc2OC)no1,0.82,-3,2.9*,2,1.6,-2
O=C1c2ccccc2C(Nc2cccnc2)N1Cc1ccc2c(c1)OCO2 (configuration not stated),/,-5,1.7,-1,1.5,/
CCCS(=O)(=O)N1CCc2cc(OC)c(OC)cc2C1,1.6,-15,-8.2*,-1,0.15,2
N#CCSc1nnc(COc2ccc3ccccc3c2)o1,0.75,17,-0.4,4,-0.5,0
COc1ccc(C2c3c(-c4ccccc4O)n[nH]c3C(=O)N2CCc2ccc(OC)c(OC)c2)cc1 (configuration not stated),-3.5*,9,0.88,10,4.6,4
CCOc1cc2c(C#N)c(N(CC)CC)nc(N)c2c(N)n1,/,/,-0.45,/,/,/
CC(c1ccccc1)N1C(=O)c2ccccc2C1O (configuration not stated),/,-4,0.25,1,/,-12
COC(C[C@@H]1O[C@H]1[C@H](O)[C@@H](C)OCc1ccccc1)OC,/,/,-1.3,/,/,/
CC(=Nc1ccccc1)c1sc2ccccc2c1O,-0.05,2,2.3*,-4,/,2
CCCCNC(=O)c1sc(=S)n2c1[nH]c(=O)c1ccccc12,1.1,97*,-0.3,-10,-2.1,-3
Cc1cccc2cc(CN(Cc3nnnn3Cc3ccco3)C3CCCC3)c3nnnn3c12,-0.64,-33,-7.4*,-1,1.5,8
Cc1nonc1OCCNC(=O)C12CC3CC(CC(C3)C1)C2,0.82,-12,0.26,4,0.84,-2
COc1ccc(C2CCCN2C(=O)Nc2ccc(Cl)cc2)cc1OC (configuration not stated),/,-3,0.3,6,/,2
Cc1cccc2cc(CN(Cc3ccco3)C(=O)NC3CCCCC3)c(=O)[nH]c12,-1.6,-4,2.4*,-3,0.66,4
O=C(NC1CCCCC1)c1sc(=S)n2c1[nH]c(=O)c1ccccc12,-3*,105*,0.096,-10,-2.1,-18
CSCCC(NC(=O)OC(C)(C)C)C(=O)NC(C(=O)NC(CC(C)C)C(N)=O)C(C)C (configuration not stated),0.02,5,0.021,-4,/,-1
O=C(C1CCC1)N1CCC(c2nc3c(nnn3Cc3c(F)cccc3Cl)c(=O)[nH]2)CC1,-1.1,3,2.8*,-2,0.93,-2
Cc1nn(C)c(C)c1/C=N/O,-0.79,-10,-0.0094,-4,/,0
COc1ccc(CNc2ccc(-c3ccccc3OC)nn2)cc1,-1.4,-7,3.2*,1,/,6
COc1ccc2[nH]c(=O)c(-c3nnn(-c4ccccc4)n3)cc2c1,/,/,0.48,/,/,/
COC1=CCC2([N+](=O)[O-])CN(CCO)CC1([N+](=O)[O-])C2 (configuration not stated),/,-17,/,-5,/,/
COc1ccccc1-c1c(C#N)c(SCC(=O)N2CCCC2)nc(C)c1C(N)=O,/,-13,-0.41,1,/,-2
O=C(CCn1c(=S)[nH]c2ccccc2c1=O)N1CCN(c2ccccn2)CC1,/,/,/,/,0.39,/
SMILES,Pyk2 oligo antag,Mac1 fbg inh,hDAT+cocaine,CD11b adhes enh,D1 allo mod,FAK inh
CCCCC12CN3CC(C)(CN(C1)C31C(=O)N(C)c3ccc(C)cc31)C2=O (configuration not stated),0.53,/,-0.086,/,-0.34,9
O=C(OC(C(=O)Nc1cccc(C(F)(F)F)c1)c1ccccc1)C1CCCCC1 (configuration not stated),/,79,/,-4,/,/
Cc1ccc(OCC(=O)N/N=C\c2cn(C)c3ccccc23)c([N+](=O)[O-])c1,-1.4,25,-0.63,-3,/,-4
O=C(Cn1nc(C(F)(F)F)c2c1CCCC2)Nc1ccc2c(c1)OCO2,0.25,-9,-1.6*,-4,-0.35,3
COC(=O)c1ccc(Cl)c(NC(=O)NC23CC4CC(CC(C4)C2)C3)c1,-3.6*,47,0.32,-2,/,10
CC(O)CNc1nc2c(c(=O)n(C)c(=O)n2C)n1Cc1cccc(C(F)(F)F)c1 (configuration not stated),0.78,/,1.8*,/,/,-1
CSc1nc(N(CCO)CCO)c2sc3nc(-c4ccco4)c4c(c3c2n1)CCC4,-1.2,-20,0.45,128,2.1,/
Cc1ccc(C)c(Cn2c(CN(C)Cc3ccccc3)nc3c2c(=O)n(C)c(=O)n3C)c1,/,5,0.45,2,-0.41,-2
COc1ccc(CCNC(=O)CCn2cccc2)cc1OC,0.43,2,-0.12,-4,0.4,-11
O=C(CSc1nnc(CNc2ccc(F)cc2)o1)N1c2ccccc2Sc2ccccc21,-0.67,/,0.24,/,/,2
Cc1ccc(NC(=O)Cn2c(=O)n(CCCC(=O)NCc3ccco3)c(=O)c3ccccc32)cc1,-3.1*,-16,-0.32,-2,/,0
O=C(CSc1nc2c(cnn2-c2ccc(F)cc2)c(=O)[nH]1)N1CCOCC1,0,17,-7.9*,-4,0.74,0
c1coc(-c2nnc3sc(C4CCCCC4)nn23)c1,0.11,16,-0.15,-3,/,/
CCCCCCn1cnc2c(c1=O)c1nc3ccccc3nc1n2/N=C/c1ccco1,-0.89,7,4*,-2,-0.61,0
CCc1ccc(C2C(C#N)=C(N)SC(N)=C2C#N)cc1,-1,5,-0.45,0,1.9,0
COc1ccc(CN(Cc2nc3ccccc3c(=O)[nH]2)C(=O)C(C)(C)C)cc1,0.66,-7,0.13,-2,-4.9*,2
O=S1(=O)Nc2c(ccc3cccnc23)-c2ccccc21,-0.95,5,-0.3,1,-3.6*,/
C=CCc1ccccc1OCCCCN1CCCC1,0.25,-2,-1.2,0,-3*,/
CCOc1ccc2nc(NC(=O)Nc3cccs3)sc2c1,/,/,-0.87,/,-3.8*,/
O=C(NC1CCCCC1)C(c1ccc2ncccc2c1)N(Cc1ccc2c(c1)OCO2)C(=O)c1cccs1 (configuration not stated),-3.6*,/,1.5,/,/,3
CN(C)c1oc(-c2ccccc2Cl)nc1P(=O)(c1ccccc1)c1ccccc1,-1.8,8,1.9,1,/,5
CC(=O)N1CCc2cc(C(=O)CN3CCC(C)CC3)ccc21,/,-7,-0.33,2,0.073,0
COc1cc(C2c3c(-c4cc(Cl)c(C)cc4O)n[nH]c3C(=O)N2Cc2cccnc2)ccc1O (configuration not stated),-4.8*,-9,/,-2,3.5,-5
NNC(=O)C1CC1c1ccccc1 (configuration not stated),0.22,-28,/,0,/,/
COC(=O)c1ccccc1NC(=O)CSc1ccccc1,-1.1,4,-9*,2,3.6,/
Cc1ccc2[nH]c3c(NCCN4CCOCC4)ncnc3c2c1,0.8,-2,0.32,-2,0.99,/
